“And” between values parts separate entries of the source, which are not always exact repeats. Equal entries are not always repeated. Inconclusive results are not listed. A call without a number means that no potency is given here. Some compounds were tested as several samples or in several runs, with calls that do not always agree. The source made the active and inactive calls. Unless noted, calls follow the shape of the dose curve; as a rule, active = well fitted curve in the direction sought with a large enough effect in the repeat runs; inconclusive = weak or mixed curves; inactive = flat fitted curve, though single readings scatter.

Tested on in the first assay: not listed separately
Put plainly: qHTS assay to test for compound auto fluorescence at 460 nm (blue) in HepG2 cells (AID 720687). The note with it: autofluorescence 405/460 nm, 1 h; series mostly up to 91.3 µM; fluorescence, % of fluorescent control: at the top concentration. Put shortly:
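Blue-channel autofluorescence (Ex/Em 405/460 nm, triamterene-equivalent) was measured after 1 hr compound exposure at 37 C, 5% CO2. Cells were HepG2, plated overnight at 37 C in MEM plus 10% FBS.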
For orientation: Quantitative high-throughput screening tests each substance at several concentrations.
For the compound `O=C1NC(=O)C(c2ccccc2)(c2ccccc2)N1`, the Potency result is “inactive”. Regarding `O=c1[nH]cnc2c1ncn2[C@H]1CC[C@@H](CO)O1`, the Potency entry is “inactive”. On to `C=C(C)C(=O)OCC(C)O` (centres undefined), for which the Potency entry was “inactive”. With `CC(C)c1c(C(=O)Nc2ccccc2)c(-c2ccccc2)c(-c2ccc(F)cc2)n1CC[C@@H](O)C[C@@H](O)CC(=O)O`, the Potency entry is “inactive”. As for `O=C(Nc1ncc([N+](=O)[O-])s1)c1cccs1`, the “fluorescence, % of fluorescent control” value was -0.213% [at 46 µM] (inactive). Turning to `CN1[C@@H]2CC(OC(=O)[C@H](CO)c3ccccc3)C[C@H]1[C@@H]1O[C@@H]12` (some centres undefined), the Potency entry is “inactive”. For `C/C=C/C=C/C(=O)O`, the Potency result is “inactive”. For `C1=CC2C3C=CC(C3)C2C1` (centres undefined), the “fluorescence, % of fluorescent control” value was -0.471% (inactive). Consider `CCCC[P+](CCCC)(CCCC)CCCC`, for which the Potency result was “inactive”. On to `CN1CCC[C@H]1c1cccnc1`, for which the Potency result is “inactive”. Turning to `C1CCC(C(CC2CCCCN2)C2CCCCC2)CC1` (centres undefined), the “fluorescence, % of fluorescent control” value is -0.0735% [at 46 µM] (inactive). In the case of `O=S1(=O)OC(c2ccc(O)cc2)(c2ccc(O)cc2)c2ccccc21`, the Potency result is “inactive”. Turning to `Cc1ccc(S(=O)(=O)O)cc1`, the Potency entry is “inactive”.

Turning to `CC/C(=C(\c1ccccc1)c1ccc(OCCN(C)C)cc1)c1ccccc1`, the Potency entry is “inactive”. With `CCCCCCc1ccc(O)cc1O`, the Potency result was “inactive”. On to `O=C1NS(=O)(=O)c2ccccc21`, for which the Potency entry was “inactive”.

Regarding `COc1ccc2cc(S(=O)(=O)N[C@H](CC(=O)N[C@H](Cc3ccc(CN4[C@H](C)CCC[C@@H]4C)cc3)C(=O)N(C)C(C)C)c3ccc4c(c3)OCO4)ccc2c1`, the “fluorescence, % of fluorescent control” value is -0.0906% (inactive). As to `C=C1CC[C@H](O)C/C1=C\C=C1/CCC[C@]2(C)[C@@H]([C@H](C)CCCC(C)C)CC[C@@H]12`, the Potency result is “inactive”. As for `F[B-](F)(F)F`, the Potency entry was “inactive”. With `CC(=O)CC(c1ccccc1)c1c(O)c2ccccc2oc1=O` (centres undefined), the Potency result was “inactive”. For the compound `O=CC(=O)c1ccccc1`, the “fluorescence, % of fluorescent control” value was 0.0329% (inactive).

`CN[C@H]1CC[C@@H](c2ccc(Cl)c(Cl)c2)c2ccccc21`: the “fluorescence, % of fluorescent control” value is 0.0728% [at 46 µM] (inactive). Take `CCN(CC)C(=O)c1cccc(C)c1`: the Potency result was “inactive”. As for `CCCCC(CC)C(=O)O` (centres undefined), the Potency entry is “inactive”.

Turning to `CC(C)NCC(O)c1ccc(O)c(O)c1` (centres undefined), the Potency entry is “inactive”.

With `O=C1OC2(c3ccccc31)c1cc(Br)c(O)c(Br)c1Oc1c2cc(Br)c(O)c1Br`, the Potency result is “inactive”.

As to `CC(=O)CCC(=O)O`, the Potency result was “inactive”. `COc1ccc(CN(CCN(C)C)c2ccccn2)cc1`: the Potency result was “inactive”. Turning to `CCN(Cc1c(F)cccc1Cl)c1c([N+](=O)[O-])cc(C(F)(F)F)cc1[N+](=O)[O-]`, the “fluorescence, % of fluorescent control” value is -0.431% (inactive).

Another assay deals with Glucocorticoid receptor (Homo sapiens) (UniProt P04150). The assay is described as follows: qHTS assay to identify small molecule agonists of the glucocorticoid receptor (GR) signaling pathway (AID 720691; active = well fitted activation curve with a large enough effect in the signal ratio in the repeat runs, not every such curve was filed as active; the % refers to the signal ratio). The note with it: GR-bla HeLa, beta-lactamase reporter ratio, 18 h; series mostly up to 62.4 µM; activation: at the top concentration. The method, boiled down: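 A HeLa cervical cancer line expressing GR and a glucocorticoid response element-driven beta-lactamase gene is treated with compounds for 18 h; LiveBLAzer B/G FRET substrate is then applied and fluorescence read.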
Sequence of Glucocorticoid receptor (Homo sapiens) (P04150 whole entry, looked up): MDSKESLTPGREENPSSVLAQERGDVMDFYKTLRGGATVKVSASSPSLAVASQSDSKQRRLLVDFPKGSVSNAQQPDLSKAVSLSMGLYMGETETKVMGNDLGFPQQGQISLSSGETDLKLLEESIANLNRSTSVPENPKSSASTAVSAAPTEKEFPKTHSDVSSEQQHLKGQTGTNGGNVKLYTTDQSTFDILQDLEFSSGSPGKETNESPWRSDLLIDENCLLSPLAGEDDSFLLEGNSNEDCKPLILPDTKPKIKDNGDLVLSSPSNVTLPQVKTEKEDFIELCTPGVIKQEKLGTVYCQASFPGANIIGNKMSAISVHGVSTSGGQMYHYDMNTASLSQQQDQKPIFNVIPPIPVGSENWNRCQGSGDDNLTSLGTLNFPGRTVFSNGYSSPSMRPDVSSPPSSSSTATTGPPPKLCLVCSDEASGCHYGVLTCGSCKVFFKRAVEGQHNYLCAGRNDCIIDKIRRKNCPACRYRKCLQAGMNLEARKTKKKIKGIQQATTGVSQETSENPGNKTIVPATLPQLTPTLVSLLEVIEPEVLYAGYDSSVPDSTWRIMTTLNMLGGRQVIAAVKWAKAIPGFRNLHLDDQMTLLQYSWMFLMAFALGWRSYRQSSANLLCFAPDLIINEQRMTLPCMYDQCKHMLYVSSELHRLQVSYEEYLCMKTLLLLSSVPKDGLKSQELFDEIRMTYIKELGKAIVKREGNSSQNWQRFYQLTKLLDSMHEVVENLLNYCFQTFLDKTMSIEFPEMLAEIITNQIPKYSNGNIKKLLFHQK
On to `O=C1NC(=O)C(c2ccccc2)(c2ccccc2)N1`, for which the Potency entry is “inactive”. The same measure, in the same setting: next, `O=c1[nH]cnc2c1ncn2[C@H]1CC[C@@H](CO)O1`: “inactive”; `C=C(C)C(=O)OCC(C)O` (centres undefined): “inactive”. `CC(C)c1c(C(=O)Nc2ccccc2)c(-c2ccccc2)c(-c2ccc(F)cc2)n1CC[C@@H](O)C[C@@H](O)CC(=O)O`: the “activation” value is -8.08% (inactive). For the compound `O=C(Nc1ncc([N+](=O)[O-])s1)c1cccs1`, the “activation” value was 0.887% (inactive).

Turning to `C1=CC2C3C=CC(C3)C2C1` (centres undefined), the “activation” value is -4.35% (inactive). For the compound `CCCC[P+](CCCC)(CCCC)CCCC`, the Potency entry is “inactive”. Consider `CCCCCCc1ccc(O)cc1O`, for which the “activation” value is 0.515% (inactive). Take `C=C1CC[C@H](O)C/C1=C\C=C1/CCC[C@]2(C)[C@@H]([C@H](C)CCCC(C)C)CC[C@@H]12`: the Potency entry was “inactive”. On to `O=CC(=O)c1ccccc1`, for which the “activation” value was -2.01% (inactive). With `CN[C@H]1CC[C@@H](c2ccc(Cl)c(Cl)c2)c2ccccc21`, the “activation” value is 24% (inactive). With `CCN(CC)C(=O)c1cccc(C)c1`, the Potency entry was “inactive”. With `CC(C)NCC(O)c1ccc(O)c(O)c1` (centres undefined), the Potency entry is “inactive”. With `CC(=O)CCC(=O)O`, the Potency result is “inactive”. Take `COc1ccc(CN(CCN(C)C)c2ccccn2)cc1`: the Potency result was “inactive”.

The next assay has the same target. Put plainly: qHTS assay to identify small molecule antagonists of the glucocorticoid receptor (GR) signaling pathway (AID 720692; active = well fitted inhibition curve with a large enough effect in the signal ratio in the repeat runs, not every such curve was filed as active; the % refers to the signal ratio; also: potency is read from the fitted curve at half-maximal effect). Particulars: GR-bla HeLa, beta-lactamase FRET ratio, dexamethasone-stimulated, 18 h; series mostly up to 58.5 µM; activity change, negative = inhibition: at the top concentration. The method, boiled down: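 GRE-bla HeLa line, dex-stimulated (5 nM final). Compound exposure 18 h, 37 C. Beta-lactamase FRET read after 2 h RT substrate.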
On to `O=C1NC(=O)C(c2ccccc2)(c2ccccc2)N1`, for which the Potency entry was “inactive”. With `O=c1[nH]cnc2c1ncn2[C@H]1CC[C@@H](CO)O1`, the “activity change, negative = inhibition” value is 3.42% (inactive). Turning to `C=C(C)C(=O)OCC(C)O` (centres undefined), the Potency entry was “inactive”.

Turning to `CCCC[P+](CCCC)(CCCC)CCCC`, the Potency entry was “inactive”. The same measure, in the same setting: next, `CCCCCCc1ccc(O)cc1O`: “inactive and 49 µM (active)”. As for `O=CC(=O)c1ccccc1`, the “activity change, negative = inhibition” value is 5.96% (inactive). As to `CCN(CC)C(=O)c1cccc(C)c1`, the Potency entry is “inactive”.

Consider `CC(C)NCC(O)c1ccc(O)c(O)c1` (centres undefined), for which the Potency entry was “inactive”. As to `CC(=O)CCC(=O)O`, the Potency result was “inactive”. In the case of `COc1ccc(CN(CCN(C)C)c2ccccn2)cc1`, the “activity change, negative = inhibition” value was 4.95% (inactive).

These data come from PubChem BioAssay (Tox21).
